Some test systems named below: SK-MEL-2 melanoma; EKVX NSCLC; SN12C renal; UO-31 renal; TK-10 renal; ACHN renal; A498 renal; CCRF-CEM leukemia; MOLT-4 leukemia.
Holding throughout (assay): NCI-60 one-dose screen, 48 h (100 = growth as untreated, 0 = no growth, -100 = all killed)
What all share (details): 10 µM unless noted

The panel holds about 83,000 compounds, 20% with a hit somewhere; the sample as a whole holds those more often.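 Treatment: one concentration, 48 hours, 96-well format. Scoring: percent growth, with anything below 10 considered active.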 Values without a mark were called inactive. The source made the active and inactive calls.

As for `Cn1c(=O)c2c(nc(Br)n2CC(=O)Nc2ccc(F)cc2)n(C)c1=O`, the growth with SK-MEL-2 melanoma is 99.1%; in the assay with EKVX NSCLC, 102%; in the assay on SN12C renal it was 109%; in the assay with UO-31 renal it was 80.9%; in the assay on TK-10 renal, 115%; in the assay on ACHN renal it was 104%. The values for the growth in the assay with A498 renal, with CCRF-CEM leukemia and with MOLT-4 leukemia were 117%, 90.1% and 91.9%, respectively.

In the case of `COC(=O)[C@]12CC[C@@H](C)[C@H](C)[C@@H]1C1=CC[C@@H]3[C@@]4(C)C[C@@H](OC(C)=O)[C@H](O)[C@@](C)(CO)[C@@H]4[C@H](O)C[C@@]3(C)[C@]1(C)CC2`, the growth in the assay with SK-MEL-2 melanoma is -84.2% (active); with EKVX NSCLC it was -91.8% (active); with SN12C renal, -78.3% (active); with UO-31 renal, -74.1% (active); with TK-10 renal it was -96.9% (active); in the assay on ACHN renal it was -88.3% (active). Further, the growth with A498 renal was -95.9% (active); with CCRF-CEM leukemia it was -68% (active); in the assay on MOLT-4 leukemia it was -55.9% (active).

Take `NCCn1cc(-c2nc(-c3c[nH]c4ncccc34)cs2)c2cc(F)ccc21`: the growth in the assay with SK-MEL-2 melanoma is 94.7%; with EKVX NSCLC, 48.6%; in the assay with SN12C renal it was 79%; with UO-31 renal, 53.3%; in the assay with TK-10 renal, 142%; with ACHN renal, 76.4%. The growth in the assay on A498 renal is 91.4%; with CCRF-CEM leukemia it was 49%; in the assay on MOLT-4 leukemia it was 57%.

On to `C=C1C(=O)O[C@H]2[C@H]1CC/C(COC(=O)NCCc1c[nH]c3ccccc13)=C\CC[C@@]1(C)O[C@@H]21`, for which the growth in the assay on SK-MEL-2 melanoma was 61.5%; in the assay on EKVX NSCLC it was 69.2%; in the assay with SN12C renal, -0.18% (active); in the assay with UO-31 renal it was -100% (active); in the assay with TK-10 renal, -20.7% (active); with ACHN renal, -93.7% (active). Moreover, the growth was 80.8% in the assay with A498 renal, 3.28% (active) in the assay on CCRF-CEM leukemia and -3.9% (active) with MOLT-4 leukemia.

On to `Brc1ccc2c(c1)c(-c1nc(-c3c[nH]c4ncccc34)cs1)cn2CCCN1CCCCC1`, for which the growth in the assay with SK-MEL-2 melanoma is 36.8%; in the assay with EKVX NSCLC, 50.1%; in the assay with SN12C renal, 25.3%; with UO-31 renal it was -52% (active); with TK-10 renal, 76.2%; with ACHN renal, -23.7% (active). Further, the growth with A498 renal was 77%; with CCRF-CEM leukemia, -35.5% (active); in the assay with MOLT-4 leukemia, -44.6% (active).

With `COc1ccc2c(c1)C(Br)=C(CCO)C2c1ccccc1` (stereo not given), the growth in the assay with SK-MEL-2 melanoma was 85%; in the assay with EKVX NSCLC, 75.8%; in the assay on SN12C renal, 99.2%; in the assay with UO-31 renal, 62.4%; with TK-10 renal, 67%; with ACHN renal, 4.96% (active). Besides, the growth with A498 renal is 35.6%; in the assay with CCRF-CEM leukemia it was 95.2%; with MOLT-4 leukemia, 114%.

Consider `Cn1cc(-c2csc(-c3cn(CCNC(=O)OC(C)(C)C)c4ccc(F)cc34)n2)c2cccnc21`, for which the growth is 82.4% in the assay with SK-MEL-2 melanoma; 55.9% in the assay with EKVX NSCLC; 85.9% in the assay with SN12C renal; 39.7% with UO-31 renal; 104% in the assay on TK-10 renal; 69.2% with ACHN renal. Further, the growth in the assay with A498 renal is 91.1%; in the assay with CCRF-CEM leukemia, 33.5%; with MOLT-4 leukemia, 31.8%.

As to `NCCn1cc(-c2nc(-c3c[nH]c4ncccc34)cs2)c2cc(Br)ccc21`, the growth in the assay on SK-MEL-2 melanoma is 101%; with EKVX NSCLC, 64%; in the assay with SN12C renal, 78%; in the assay with UO-31 renal, 62.2%; in the assay with TK-10 renal, 149%; in the assay on ACHN renal it was 76.4%. For the same molecule, the figures for the growth with A498 renal, with CCRF-CEM leukemia and in the assay on MOLT-4 leukemia were 93.6%, 60% and 41.8%, respectively.

`O=C1C(=O)N(CCCCn2cc(-c3ccccc3)nn2)c2ccccc21`: the growth is 122% with SK-MEL-2 melanoma; 93.9% with EKVX NSCLC; 94.3% in the assay with SN12C renal; 75.3% in the assay with UO-31 renal; 136% in the assay on TK-10 renal; 103% with ACHN renal. Further, the growth in the assay on A498 renal was 110%; in the assay on CCRF-CEM leukemia it was 97.2%; in the assay with MOLT-4 leukemia it was 101%.

Consider `NC1=NN=C2N(N)C(=O)c3cnn(-c4ccccc4)c3N2c2nc(-c3ccccc3)cc(-c3ccccc3)c21`, for which the growth is 104% in the assay on SK-MEL-2 melanoma; 96.7% in the assay with EKVX NSCLC; 97% in the assay on SN12C renal; 78.3% with UO-31 renal; 116% in the assay with TK-10 renal; 101% in the assay on ACHN renal. Besides, the figures for the growth in the assay with A498 renal, with CCRF-CEM leukemia and in the assay on MOLT-4 leukemia were 114%, 96.7% and 91.6%, respectively.

Consider `COC(=O)[C@]12CC[C@@H](C)[C@H](C)[C@@H]1C1=CC[C@@H]3[C@@]4(C)C[C@@H](O)OC[C@](C)(C=O)C4C(=O)C[C@@]3(C)[C@]1(C)CC2` (stereo not given in full), for which the growth is -22.4% (active) with SK-MEL-2 melanoma; 21% in the assay on EKVX NSCLC; 11.4% in the assay on SN12C renal; 7.68% (active) with UO-31 renal; 9.25% (active) in the assay with TK-10 renal; 7.86% (active) with ACHN renal. For the same molecule, the values for the growth in the assay with A498 renal, with CCRF-CEM leukemia and with MOLT-4 leukemia were -0.985% (active), -7.54% (active) and -9.93% (active), respectively.

For the molecule `COc1ccc2c(c1)c(-c1nc(-c3cn(C)c4ncccc34)cs1)cn2CCN`, the growth was 101% in the assay with SK-MEL-2 melanoma; 56.5% in the assay with EKVX NSCLC; 76.3% with SN12C renal; 66.6% in the assay with UO-31 renal; 92.4% in the assay on TK-10 renal; 69.4% in the assay on ACHN renal. Moreover, the results for the growth in the assay on CCRF-CEM leukemia and in the assay with MOLT-4 leukemia were 69% and 29.7%, respectively.

Turning to `Cc1cc(N2CCCCC2)nc(N(CCCNc2ccnc3cc(Cl)ccc23)Cc2ccco2)n1`, the growth is 44.8% in the assay on SK-MEL-2 melanoma; 39.4% in the assay with EKVX NSCLC; 36.3% with SN12C renal; 15.6% with UO-31 renal; 63.2% in the assay with TK-10 renal; 38.8% in the assay on ACHN renal. Moreover, the growth is 46.5% in the assay with A498 renal, 19.5% with CCRF-CEM leukemia and 6.82% (active) in the assay on MOLT-4 leukemia.

Consider `COc1cc(-c2cc3ncccc3c3[nH]c(=O)c4cccnc4c23)cc(OC)c1OC`, for which the growth is 44.6% in the assay with SK-MEL-2 melanoma; 33.2% with EKVX NSCLC; 42.7% in the assay with SN12C renal; 36.2% in the assay with UO-31 renal; 52.2% in the assay with TK-10 renal; 46.7% in the assay with ACHN renal. The growth in the assay on A498 renal is -18.1% (active); in the assay with CCRF-CEM leukemia it was 13.1%; in the assay on MOLT-4 leukemia, 31.6%.

The values are drawn from PubChem BioAssay (NCI).
